Assay outcomes from PubChem BioAssay.
DT40 TDP1 no CPT – qHTS for Inhibitors of human tyrosyl-DNA phosphodiesterase 1 (TDP1): qHTS in cells in absence of CPT; actives 15% (n = 420,000); DT40 Tdp1-/- hTDP1 cells, no CPT, ATP luminescence, 48 h; Potency, µM (top dose mostly 46.2 µM), for inactives: at the highest dose activity change, negative = growth inhibition, most hits filed as inhibitors; also: potency is read from the fitted curve at half-maximal effect; nearly all actives have a fitted effect of over 55% in size
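Growth of hTDP1-complemented DT40 Tdp1-knockout cells is measured by ATP luminescence after at least 48 hr compound exposure at 37 °C, with DMSO substituting for the 20 nM CPT used in the parallel screen.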
DT40 TDP1 CPT – qHTS for Inhibitors of human tyrosyl-DNA phosphodiesterase 1 (TDP1): qHTS in cells in presence of CPT. chicken DT40 Tdp1-/-;hTDP1 cells + 20 nM CPT, ATP luminescence, 48 h. Potency, µM (highest dose often 46.2 µM), for inactives: top-dose activity change, negative = growth inhibition, actives largely listed as inhibitors. actives 12% (n = 420,000); also: potency is read from the fitted curve at half-maximal effect; nearly all actives have a fitted effect of over 55% in size
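Chicken DT40 Tdp1-/- cells complemented with human TDP1, 400 cells/well, exposed to compounds plus 20 nM camptothecin for at least 48 h at 37 C; viability read as ATP content by CellTiter-Glo luminescence.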
VP16 counter – VP16 counterscreen qHTS for inhibitors of ROR gamma transcriptional activity; actives 3.5% (n = 310,000); Drosophila S2 Gal4-VP16 UAS-luciferase, luminescence, 20 h; AID 2546, 2010; Potency, µM (highest dose often 53.6 µM), without a hit: at the highest dose activity, negative = inhibition, hits mostly inhibitors;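 also: Gal4-VP16 expression switched on by copper sulfate through the metallothionein promoter; potency is read from the fitted curve at half-maximal effect; nearly all actives have a fitted effect of over 50% in size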
IL1B secr inh – qHTS for Inhibitors of Inflammasome Signaling: IL-1-beta AlphaLISA Primary Screen; activity change, % at 57.5 µM; actives 4.7% (n = 360,000); AID 743279, 2014; THP-1 LPS/ATP IL-1B secretion, AlphaLISA, 16 h; stronger effect = lower value; in the data active = activity change below about -50%; inconclusive = mostly about -30% to -49%
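Secreted IL-1B measured by AlphaLISA bead assay after 16 h compound exposure of THP-1 cells; compounds (final up to 57.5 uM) added 1 h before LPS (250 ng/mL) and ATP (1.25 mM) stimulation; lower signal means less secretion.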
ELG1 DNA repair – qHTS screen for small molecules that inhibit ELG1-dependent DNA repair in human embryonic kidney (HEK293T) cells expressing luciferase-tagged ELG1; HEK293T ELG1-luciferase reporter, luminescence, 16 h; DNA damage induced by 5-fluorouridine; Potency, µM (series often up to 46.1 µM), for inactives: at the highest dose activity change, negative = inhibition, usual class: inhibitors; actives 2.3% (n = 330,000); AID 504467, 2011; also: potency is read from the fitted curve at half-maximal effect; nearly all actives have a fitted effect of over 55% in size
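Overnight (16 hr) co-exposure of 2,000 cells/well to 5-fluorouridine and compound at 37 °C preceded detection. Luciferase was quantified via ONE-Glo luminescence; loss of signal denotes inhibition.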
RORg inh – qHTS for inhibitors of ROR gamma transcriptional activity; Nuclear receptor ROR-gamma (Mus musculus), P51450; Drosophila S2 Gal4-RORgamma UAS-luciferase reporter, 20 h; Potency, µM (top dose mostly 53.6 µM), without a hit: top-dose activity change, negative = inhibition, usual class: inhibitors; actives 5.4% (n = 310,000); AID 2551, 2010; also: potency is read from the fitted curve at half-maximal effect; nearly all actives have a fitted effect of over 60% in size
Target sequence (P51450 whole entry, looked up, the tested form may be a part): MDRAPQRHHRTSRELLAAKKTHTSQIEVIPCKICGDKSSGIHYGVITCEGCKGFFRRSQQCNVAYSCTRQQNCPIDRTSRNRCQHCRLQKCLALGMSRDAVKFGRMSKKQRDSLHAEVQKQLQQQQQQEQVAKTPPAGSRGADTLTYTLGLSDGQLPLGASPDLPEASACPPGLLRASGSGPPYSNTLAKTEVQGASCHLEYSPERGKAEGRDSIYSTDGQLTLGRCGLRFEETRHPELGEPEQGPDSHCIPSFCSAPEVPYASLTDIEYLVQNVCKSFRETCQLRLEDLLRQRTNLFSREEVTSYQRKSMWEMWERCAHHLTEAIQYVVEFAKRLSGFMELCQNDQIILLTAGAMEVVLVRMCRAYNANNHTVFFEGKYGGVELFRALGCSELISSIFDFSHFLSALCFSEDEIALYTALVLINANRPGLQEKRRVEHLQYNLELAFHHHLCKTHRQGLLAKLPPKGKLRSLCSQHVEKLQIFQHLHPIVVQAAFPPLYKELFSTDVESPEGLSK
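Luciferase reporter read in Schneider cells carrying Gal4-RORγ (mouse) and UAS-Photinus luciferase; cells given compound 1 h before 700 uM copper sulfate induction, then incubated 20 h at ambient temperature.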
* = called active by the depositor; ? = inconclusive; · = no result given; [ ] = remark or other dose. Compounds with a hit are over-represented: about 21% of the library has one in this group of screens. Unless noted, calls follow the shape of the dose curve; as a rule, active = well fitted curve in the direction sought with a large enough effect; inconclusive = small, poorly fitted or top-dose-only effect, or another doubt; inactive = no such curve, though single readings can be large; an effect the other way counts as inactive or inconclusive. % is scaled to controls: 0 for no effect and ±100 for the full control effect.

SMILES | DT40 TDP1 no CPT | DT40 TDP1 CPT | VP16 counter | IL1B secr inh | ELG1 DNA repair | RORg inh
CCCCCc1ccc(-c2cn(Cc3ccc(C(=O)c4ccccc4)cc3)nn2)cc1 | 4.1µM* | 3.3µM* | -3% | 4 | ? | 5%
COc1cc(OC)c2ccc(=O)oc2c1C(CC(=O)N1CCCC1)c1ccc(N(C)C)cc1 (stereo unspecified) | ? | ? | -5% | -4 | 11% | 8%
Cc1ncsc1CCOC(=O)c1ccc(N2CCOCC2)c([N+](=O)[O-])c1 | 17% | -7% | 4µM* | 23 | ? | ?
CCn1c(C(=O)Nc2c(C)cccc2C)cc2sc(Cl)cc21 | ? | -25% | · | · | · | ·
CCOC(=O)c1cnn(-c2cccc(Cl)c2)c1C1CCN(C(=O)OC(C)(C)C)CC1 | ? | 23µM* | · | · | · | ·
Cc1ccc(Cn2cc(CCC(=O)NCc3ccccc3F)c3ccccc32)cc1 | -23% | -12% | · | · | · | ·
COc1cccc(NC(=O)CN(C)C(=O)c2cc(-c3ccc(F)cc3)nc3ccccc23)c1 | ? | ? | · | -62* | ? | ·
Cc1ccccc1C(C)(O)c1cnc(C)n1Cc1ccccc1 (stereo unspecified) | 12µM* | 21µM* | · | -4 | · | ·
O=C(N/N=C/c1cccs1)c1ccc2ccccc2c1 | 21µM* | 15µM* | 5.6µM* | -19 | ? | 4µM*
COC(C(=O)N/N=C(\C)CC(=O)Nc1ccc(Cl)cc1C)c1ccccc1 (stereo unspecified) | -21% | 13% | -6% | -6 | 7% | -5%
Cc1cc(NC(=O)c2cccc(Oc3ccccc3)c2)n[nH]1 | ? | -5% | -5% | -8 | ? | -29%
CCCCCC/C=N/Nc1nnc(Cc2ccc(OC)c(OC)c2)c(=O)[nH]1 | ? | ? | ? | -3 | -1% | ?
COc1ccccc1NC(=O)C1CCN(c2ncnc3c2nc2n3CCCCC2)CC1 | 18µM* | 23µM* | -6% | ? | 9.2µM* | 19%
CCc1ccc(N=Nc2ccc(O)c3[nH]cnc23)cc1 | 23µM* | ? | · | -3 | ? | ·
CC1CCC(N(C)C(=O)CN2C(=O)NC(c3ccccc3)(c3ccccc3)C2=O)CC1 (stereo unspecified) | ? | 23µM* | · | 3 | · | ·
CCc1nn2c(=O)cc(COC(=O)c3ccc(NC(=O)COc4ccc(C)cc4)cc3)nc2s1 | 16µM* | ? | · | · | · | ·
Cc1cccc(CNC(=O)C(=O)Nc2ccccc2C)c1 | 15% | 2% | · | · | · | ·
OC(CNCC1COc2ccccc2O1)COc1ccccc1F (stereo unspecified) | -17% | 0% | 1% | 18 | 17% | -4%
CCc1ccc(NC(=O)CSc2nc3nccnc3c(=O)n2CCc2c[nH]c3ccccc23)cc1 | 4.1µM* | 8.2µM* | · | · | · | ·
Cc1ccc(C(=O)Nc2cc(Cl)ccc2OC(=O)c2ccc(C)cc2)cc1 | · | · | 0% | · | ? | 1%
CC[C@H]1OC(=O)[C@H](C)C(=O)[C@H](C)[C@@H](OC2O[C@H](C)C[C@H](N(C)C)[C@@H]2O)[C@@](C)(OC)C[C@@H](C)C(=O)[C@@H](C)C2N(CCCCn3cnc(-c4cccnc4)c3)C(=O)O[C@@]21C (stereo partly specified) | · | · | -11% | · | · | 9%
CCOC(=O)c1ccc(Nc2cnc3ccccc3n2)cc1 | ? | 2% | 6% | -6 | ? | 0%
COc1ccc(Cl)cc1NC(=O)CN(C)C(=O)c1cn(-c2ccccc2)nc1-c1cccnc1 | ? | 18µM* | · | -91* | ? | ·
CC(=O)c1ccc(NC(=O)c2c(C)nn(-c3ccccc3)c2Cl)cc1 | -29% | -13% | ? | 13 | -6% | 11µM*
Brc1cccc(-c2nnco2)c1 | -22% | -10% | ? | 0 | -3% | 20µM*
SMILES | DT40 TDP1 no CPT | DT40 TDP1 CPT | VP16 counter | IL1B secr inh | ELG1 DNA repair | RORg inh
COc1ccc(Cl)cc1NC(=O)CN(C)Cc1cccs1 | ? | ? | -10% | -25 | -25% | 99%
COc1ccc(Cl)cc1NC(=O)CN(C)C(=O)C1CCN(C(=O)Nc2ccccc2)CC1 | -6% | -5% | · | -3 | -3% | ·
COC(=O)c1ccc(CS(=O)(=O)c2ccc(C)cc2)o1 | 8% | ? | 16% | -6 | -3% | 32%
Cc1ccc2nc(Cl)c3cc(C(=O)N4CCCCC4C)sc3c2c1 (stereo unspecified) | 23µM* | ? | · | · | · | ·
O=C(Nc1cccc2ccccc12)c1ccc(OC(=S)N2CCOCC2)cc1 | 23µM* | 23µM* | ? | 7 | -2% | -28%
COc1ccc(/C=C/c2ccncc2)c2ccccc12 | ? | -21% | -5% | 12 | · | -29%
COc1ccc(NC(=O)C2(S(=O)(=O)c3ccc(C)cc3)CC2)c(OC)c1 | -22% | -11% | · | · | · | ·
COc1ccc(CNC(=O)c2cc3sccc3n2C)cc1 | -30% | 2% | · | · | · | ·
O=C1C(c2ccnc3ccccc23)=C(O)c2ccccc21 | 12µM* | 13µM* | ? | 23 | ? | 5µM*
CC(=O)NNc1nc2ccccc2s1 | 2% | 4% | 11% | 16 | 1% | -20%
N/C(=N\OC(=O)Cc1ccc([N+](=O)[O-])cc1)c1cccc(Br)c1 | 2% | 26% | 4% | -82* | -10% | 3%
COc1ccccc1CNC(=O)CCC1N=C2c3ccccc3N=C(SCc3ccc(C)cc3C)N2C1=O (stereo unspecified) | ? | 16µM* | · | · | · | ·
COc1cccc(CNC(=O)CSc2nnc(C)c3c(C)n(-c4ccccc4)nc23)c1 | 18µM* | ? | · | · | · | ·
O=C1C2C3C=CC(CC3)C2C(=O)N1c1cccc(Br)c1 (stereo unspecified) | -11% | -22% | -13% | 6 | 10% | 3%
Cc1cccc(C(=O)N[C@H](C(=O)Nc2nccs2)C(C)C)c1 | -26% | -15% | -21% | 12 | -6% | -44%
